Laboratory results published in PubChem BioAssay AID1276 (Columbia University Molecular Screening Center, 2008).
Among all 190,000 compounds or so, about 2,000 (1.1%) were called active. The full list was thinned out, with actives kept by preference. A number with no mark means an inactive call.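 The calls were made as follows: active = activation above a set limit, based on mean plus 3 SD of controls (cut at about 140% in these data); inconclusive = one replicate above the limit, the other below; inactive = the rest.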

Assay: activators of APP 5'UTR luciferase reporter, primary screen, SH-SY5Y cells (AID 1276)
Conditions: SH-SY5Y APP 5'UTR luciferase reporter, luminescence; at 2 µM; stronger effect = higher value; zero percent = DMSO vehicle wells

In order of falling activation:
1. COc1ccc(C(=O)/C=C/Nc2ccccn2)cc1  134%
2. COc1ccc(-c2csc(Nc3ccc(O)cc3)n2)cc1  120%
3. COc1ccc(C(=S)Nc2ccccc2)cc1  68.3%
4. COc1ccc2nc(Nc3nc(-c4ccncc4)cs3)sc2c1  65.1%
5. NS(=O)(=O)c1ccc(Nc2nc(-c3ccccc3)cs2)cc1  52.2%
6. Cc1ccnc(N2CCCC(C(=O)Nc3cc(F)ccc3C)C2)n1 (centres undefined)  30.3%
7. c1cnc(Nc2nc(-c3ccc4ccccc4c3)cs2)nc1  29.6%
8. CCCCSc1nc2ccccc2[nH]1  27.4%
9. O=C(Nc1ccc(Cl)cn1)Nc1cccs1  25.6%
10. O=C(Nc1cccn(Cc2ccccc2Cl)c1=O)NC1CCCCC1  19.9%
11. CCN(CC)CCOC(=O)c1ccc(NC(=O)CNC(=O)c2ccccc2)cc1  18.8%
12. Oc1ccc(-c2csc(Nc3cccnc3)n2)cc1  17.7%
13. COc1ccccc1Oc1ccc(N/C=C2/CCCC2=O)cc1  17.2%
14. Cc1[nH]c2c(C(=O)N3CCCC(CCC(=O)NCc4ccccc4F)C3)cccc2c1C (centres undefined)  17.2%
15. C=CCSc1nc2ccccc2[nH]1  15.8%
16. CCCCCN(C(=O)NC(=O)Nc1cccc(C)c1C)S(C)(=O)=O  12.9%
17. CCN(CC)CCNC(=O)c1ccc(NS(=O)(=O)c2ccc3c(c2)OCCO3)cc1  12.6%
18. CCc1cccc(CC)c1NC(=O)COc1ccccc1C(=O)c1cc(C#N)c(=O)n(C2CCCCC2)c1  12.3%
19. O=C(Nc1nc(-c2ccc(-c3ccccc3)cc2)cs1)c1cnccn1  11%
20. COc1cccc(CN(C)CC(=O)NCc2ccccc2Cl)c1OC  7.69%
21. Cc1ccc(NC(=O)CSc2nc(CSc3ccc(C)cc3)cc(=O)[nH]2)cc1  7.62%
22. c1ccc(Nc2nc(N3CCOCC3)c3ccccc3n2)cc1  7.27%
23. NC(=O)C1CCN(Cc2nc3c(Br)cc(Br)cc3c(=O)[nH]2)CC1  4.38%
24. O=C1C2C3C=CC(C3)C2C(=O)N1c1ccc(-c2nc3ccccc3c(=O)o2)cc1 (centres undefined)  3.88%
25. Cc1cc(C)nc(N2CCC(C(=O)Nc3ccc4c(c3)OCCO4)CC2)n1  2.98%
26. CCOC(=O)c1c(/N=C/C2C(=O)CC(C)(C)CC2=O)sc(C)c1C  2.63%
27. Cc1cccc(C(=O)N2CCCN(C(=O)c3cccc(C)c3)CC2)c1  2.21%
28. COc1cc(C(=O)Nc2cc(C(F)(F)F)ccc2-n2cncn2)cc(OC)c1OC  0.9%
29. COc1c(C=O)c(CCN(C)C(=O)c2ccc(F)cc2)cc2c1OCO2  0.6%
30. O=C(Nc1ccc(N2CCN(C(=O)C3CC3)CC2)cc1)c1cccs1  -0.31%
31. COc1ccccc1/C=N\Nc1cc(C)nc(-n2nc(C)cc2C)n1  -3.23%
32. CCN(CC)CCn1c(/N=C/c2cc(Br)ccc2O)nc2ccccc21  -4.24%
33. Cc1cc(=O)oc(C)c1C(=O)N1CCCCC1  -5.29%
34. COC(c1ccccc1)c1nnc(CCC(=O)N2CCN(CCOc3ccccc3)CC2)o1 (centres undefined)  -7.19%
35. OCC1(Cc2ccccc2)CCN(Cc2cc3ccccc3o2)CC1  -8.13%
36. CCOc1ccc(Nc2nc(Cl)nc(N3CCN(c4ccc(OC)cc4)CC3)n2)cc1  -9.55%
37. CCN(CC)c1ccc2c(Nc3ccccc3)c(C=O)c(=O)oc2c1  -11.3%
38. COc1ccc(C(=O)NC2CCN(C(=S)Nc3ccccc3)CC2)cc1  -16.7%
39. CCC1(C(=O)c2ccccc2)C(c2cccc([N+](=O)[O-])c2)C1(C(=O)OC)C(=O)OC (centres undefined)  -17.3%
40. CC(C)(C)NC(=O)CN(C(=O)c1ccc(Cl)nc1)c1cccc2ccccc12  -19.3%

For COc1ccc(Nc2ncc(F)c(N3CCOCC3)n2)cc1, the activation was 153% (active).
For COc1ccc(NC(=S)N2N=CCC2c2ccccc2)cc1 (centres undefined), the activation was 180% (active).
For Cc1ccc2cc3cc(C(=O)N4CCCCCC4)oc3nc2c1, the activation was 167% (active).
In the case of O=C(CSc1nc2ccccc2[nH]1)c1cccs1, the activation is reported as 162% (active).
With O=C(Nc1ccc2c(c1)OCCO2)C1CCCN(c2ncccn2)C1 (centres undefined) the activation was 159% (active).
In the case of COc1ccc(Nc2nc(-c3ccccc3)cs2)cc1, the activation is reported as 148% (active).
In the case of Clc1ccc(Nc2nc(-c3cccs3)cs2)nc1, the activation is reported as 135% (active).
In the case of COc1ccc(-c2csc(Nc3ccccn3)n2)cc1, the activation is reported as 205% (active).
For c1ccc(Nc2nc(-c3ccncc3)cs2)nc1, the activation was 158% (active).
